# 12-LOX inh – blocks human arachidonate 12S-lipoxygenase; purified 12hLO, xylenol orange hydroperoxide absorbance; P18054; AID 1671190; 580,000 compounds, 1.1% hits; Potency, µM (series often up to 108 µM), for the others: at the top dose activity change, negative = inhibition, most hits filed as inhibitors; note: potency is the fitted concentration of half-maximal effect
# Target sequence (P18054 whole entry, looked up): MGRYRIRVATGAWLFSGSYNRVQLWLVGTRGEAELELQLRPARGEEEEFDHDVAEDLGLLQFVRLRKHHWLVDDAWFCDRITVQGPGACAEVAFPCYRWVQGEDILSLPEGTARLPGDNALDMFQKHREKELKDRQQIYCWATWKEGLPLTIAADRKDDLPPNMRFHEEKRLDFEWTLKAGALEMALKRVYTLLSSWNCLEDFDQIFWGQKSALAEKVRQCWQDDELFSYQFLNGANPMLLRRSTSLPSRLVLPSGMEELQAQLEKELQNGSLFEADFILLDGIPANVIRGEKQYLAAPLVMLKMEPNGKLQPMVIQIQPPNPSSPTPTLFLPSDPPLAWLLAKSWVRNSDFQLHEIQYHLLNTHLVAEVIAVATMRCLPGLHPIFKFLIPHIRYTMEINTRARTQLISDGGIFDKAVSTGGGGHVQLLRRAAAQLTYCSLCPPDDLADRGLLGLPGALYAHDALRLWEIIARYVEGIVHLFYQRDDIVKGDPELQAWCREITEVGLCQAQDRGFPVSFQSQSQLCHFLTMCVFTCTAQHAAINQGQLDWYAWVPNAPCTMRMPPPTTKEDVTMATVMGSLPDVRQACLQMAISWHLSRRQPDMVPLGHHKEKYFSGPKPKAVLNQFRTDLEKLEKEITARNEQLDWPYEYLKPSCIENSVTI
#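 Hydroperoxide product was detected by ferrous iron/xylenol orange as the 573 to 405 nm absorbance ratio. Arachidonic acid at 40 uM (final) was turned over for 30 min at room temperature by 150 nM human 12hLO, pH 7.0 Hepes buffer, after 15 min compound preincubation.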
# IL1B secr inh – inflammasome signaling inhibition, IL-1 beta readout; THP-1 LPS/ATP IL-1B secretion, AlphaLISA, 16 h; active compounds read low; activity change, % at 57.5 µM; 360,000 compounds, 4.7% hits; in the data active = activity change below about -50%; inconclusive = mostly about -30% to -49%
#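 Secreted IL-1B measured by AlphaLISA bead assay after 16 h compound exposure of THP-1 cells; compounds (final up to 57.5 uM) added 1 h before LPS (250 ng/mL) and ATP (1.25 mM) stimulation; lower signal means less secretion.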
# DT40 TDP1 no CPT – qHTS for Inhibitors of human tyrosyl-DNA phosphodiesterase 1 (TDP1): qHTS in cells in absence of CPT; 420,000 compounds, 15% hits; DT40 Tdp1-/- hTDP1 cells, no CPT, ATP luminescence, 48 h; Potency, µM (top dose mostly 46.2 µM), for inactives: at the top dose activity change, negative = growth inhibition, actives largely listed as inhibitors; AID 686978, 2013; note: potency is the fitted concentration of half-maximal effect; nearly all actives have a fitted effect of over 55% in size
#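 No-CPT arm: Tdp1-/-;hTDP1 DT40 cells (400/well) plus compounds, incubated ≥48 hr at 37 °C. Readout CellTiter-Glo luminescence.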
# HT1080-NT tox – kills 2HG-producing HT-1080-NT fibrosarcoma cells; HT-1080-NT fibrosarcoma viability, CellTiter-Glo ATP luminescence, 48 h; Potency, µM (titrated, usually from 46.1 µM), without a hit: top-dose activity, negative = less viability, actives largely listed as cytotoxic; 360,000 compounds, 1.6% hits; AID 686970;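 note: NT is the 2HG producing partner of a matched IDH1 knockdown line; potency is the fitted concentration of half-maximal effect; 0% = DMSO-treated cells and -100% = media-only wells without cells; nearly all actives have a fitted effect of over 55% in size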
#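 Compounds were tested in concentration-response format on HT-1080-NT cells for 48 hours at 37 degrees C. Cell viability came from CellTiter-Glo luminescence; curves were classified by r2, response magnitude and activity.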
# HT1080 IDH1KD tx – kills HT-1080 cells with IDH1 knockdown; 360,000 compounds, 2% hits; Potency, µM (highest dose often 46.1 µM), for inactives: at the top dose activity, negative = toxicity, actives largely listed as cytotoxic; HT-1080 IDH1 knockdown viability, ATP luminescence, 48 h;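 note: potency is the fitted concentration of half-maximal effect; 0% = DMSO wells and -100% = cell-free medium wells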
#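 After a 2 h attachment period, IDH1KD HT-1080 cells took pin-transferred compound for 48 h at 37 °C; ATP-based luminescence after 10 min room-temperature reagent incubation reported viability.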
# TDP1 cell CPT – DT40-hTDP1 cell growth loss with CPT; chicken DT40 Tdp1-/-;hTDP1 cells + 20 nM CPT, ATP luminescence, 48 h; Potency, µM (doses to about 46.2 µM), for inactives: top-dose activity change, negative = growth inhibition, most hits filed as inhibitors; 420,000 compounds, 12% hits; note: potency is the fitted concentration of half-maximal effect; nearly all actives have a fitted effect of over 55% in size
#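 Cell growth measured by CellTiter-Glo luminescence after a minimum 48 h, 37 C compound exposure with 20 nM CPT in Tdp1-knockout DT40 cells stably expressing hTDP1, seeded 400/well; qHTS titration format.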
# Starred values were filed as active, the others as inactive; u = inconclusive; x = not tested or not shown; [ ] = dose if it differs, or a comment. Many of the other results were omitted from the sample, so hits are more common in it than they were. Unless noted, calls come from the whole dose curve; as a rule, active = well fitted curve in the direction sought with a large enough effect; inconclusive = small, poorly fitted or top-dose-only effect, or another doubt; inactive = no such curve, though single readings can be large; an effect the other way counts as inactive or inconclusive. Unless noted, % is set by controls: 0 for no effect and ±100 for the full control effect.
SMILES,12-LOX inh,IL1B secr inh,DT40 TDP1 no CPT,HT1080-NT tox,HT1080 IDH1KD tx,TDP1 cell CPT
CCc1ccc(C(=O)c2cncc(Br)c2)cc1,27%,-17,8.2µM*,1%,4%,10µM*
CC(=O)Nc1ccc(C(=O)N2CCCC(c3cc(C(=O)Nc4ccccc4)no3)C2)cc1 (stereo unspecified),-4%,-7,-24%,19%,12%,u
COc1ccc(Nc2nnc(-c3ccccc3)c3ccccc23)cc1C(=O)N1CCCCC1,-20%,-14,-22%,-5%,-19%,-26%
COc1ccc(Cl)cc1N1C(=O)[C@@H]2C[C@@H](NC(=O)Cc3cccs3)CCN2C1=O,-2%[176 µM],x,x,x,x,x
Clc1ccc(-c2nc(N3CCCCC3)nc3ccccc23)cc1,u,u,-17%,-21%,-1%,u
CCCCn1c(=O)[nH]c(=O)c2c1nc(COC(=O)C1CCCCC1)n2CC,-24%,x,x,x,x,x
Cc1cc(C(C)(C)C)cc(C)c1S(=O)(=O)N1CC(=O)Nc2ccccc21,u,-63*,-30%,-29%,u,u
CCOC(=O)N1CCN(C(c2ccnc3ccccc23)c2nnnn2-c2ccc3c(c2)OCCO3)CC1 (stereo unspecified),-1%,24,16µM*,u,u,u
O=C1C(c2ccc(F)cc2)N(Cc2ccc3c(c2)OCO3)C(=O)CN1C1CCCCCC1 (stereo unspecified),1%,-14,15µM*,2%,6%,u
O=C1/C(=C/c2ccc([N+](=O)[O-])cc2)Oc2cc(O)ccc21,-42%,-1,7.3µM*,-25%,-16%,u
O=C(C=Cc1ccco1)c1ccc2ccccc2c1,18µM*,-65*,u,17%,u,u
Cc1ccc(S(=O)(=O)N2CCN(C(=O)c3cc4c(s3)CCCC4)CC2)cc1,-11%,4,16µM*,0%,4%,u
Cc1cc(Cl)ccc1N(CC(=O)N=Nc1c(O)[nH]c2ccccc12)S(C)(=O)=O,0%,-23,-17%,-1%,-26%,-18%
Nc1c(Cl)cccc1C(=O)OCc1nc(N)c2ccccc2n1,35%,x,x,x,x,x
CCc1[nH]nc2c1C(C(C)C)C(C#N)=C(N)O2 (stereo unspecified),0%,-84*,u,-2%,-9%,u
C/C=N/NC(=O)CCCCC(=O)N/N=C/C,17%,x,x,x,x,x
COc1ccc(Cl)cc1NC(=O)CSc1nc(Nc2ccccc2)nc(N2CCOCC2)n1,94%,-15,18µM*,-19%,-22%,u
COC1=C(NCc2ccc3c(c2)OCO3)C(=O)C(OC)=C(NCc2ccc3c(c2)OCO3)C1=O,8.9µM*,-14,-7%,-1%,17%,-11%
COc1ccc(OC)c(-c2cc(C(=O)N3CCN(c4ccccc4)CC3)no2)c1,9%,49,21µM*,-1%,-15%,u
O=S(=O)(Nc1ccccc1N1CCCCC1)c1ccc(Cl)s1,0%[57.4 µM],35,8.2µM*,-11%,-1%,10µM*
C=CCn1c(=S)[nH]c2scc(-c3ccc(C)o3)c2c1=O,-21%,46,10µM*,13µM*,16µM*,u
Cc1ccc2nc(-c3ccc(N/C(N)=N/c4nc(C)cc(C)n4)cc3)sc2c1,-92%,x,x,x,x,x
O=C1c2ccccc2C(Nc2cccc(C(F)(F)F)c2)N1Cc1ccco1 (stereo unspecified),u,-5,16µM*,-24%,u,23µM*
Cc1ccc(NC(=O)CCc2c(C)c3ccc(C)cc3oc2=O)cc1,-28%,x,x,x,x,x
CC1CCN(Cc2c(O)ccc3c(=O)c(-c4nc5ccccc5s4)c(N)oc23)CC1,-9%,41,u,-1%,-6%,u
SMILES,12-LOX inh,IL1B secr inh,DT40 TDP1 no CPT,HT1080-NT tox,HT1080 IDH1KD tx,TDP1 cell CPT
Cc1ccc2nc(N3CCN(C(=O)c4cccs4)CC3)c(C#N)cc2c1,u,-59*,15µM*,-3%,-4%,21µM*
COc1cc(/C=C2\SC(=S)N(CCC(=O)N3CCCCC3)C2=O)cc(OC)c1OC,-28%,-101*,u,-15%,u,16µM*
Cc1cccc(NC(=S)NC2CC3CCCC(C2)N3Cc2ccccc2)c1C (stereo unspecified),-12%,-28,u,7%,-3%,16µM*
OCCC1CN(Cc2ccccc2O)CCN1CCCc1ccccc1 (stereo unspecified),0%,17,-31%,2%,-1%,0%
Cn1nc(-c2ccc(OCC(=O)N3CCCCC3)cc2)c2ccccc2c1=O,-4%,x,x,x,x,x
O=C(Nc1nnc(-c2ccc(Cl)cc2)o1)C1CCN(S(=O)(=O)c2cc(F)ccc2F)CC1,-4%,x,x,x,x,x
Cc1cc(C)cc(NC(=O)C(C)N2C(=O)c3ccccc3C2=O)c1 (stereo unspecified),-34%,4,-6%,9%,6%,3%
Cc1noc(C)c1COc1ccc(C(=O)NNC(=O)c2ccccc2O)cc1,10%,88,16µM*,u,u,u
CCCn1c(NC)nc2c1c(=O)n(C)c(=O)n2C,-29%,x,x,x,x,x
CCC(=O)C1CCCN(C(=O)c2ccc3nc(-c4cccc(OC)c4)oc3c2)C1 (stereo unspecified),u,-15,u,-18%,-10%,u
O=C1OC[C@H]2CCCN2C(=O)[C@@H](CC(=O)N(CCO)Cc2ccccc2)C/C=C\CC[C@H]1Cc1ccc(F)cc1,-10%,u,21µM*,1%,-11%,16µM*
COc1ccc(CCNC2=C(Cl)C(=O)N(CCc3ccccc3)C2=O)cc1OC,-7%,0,21µM*,-2%,-4%,u
CCSc1nnc(-c2ccc(Cl)cc2)c2ccccc12,u,-4,u,2%,2%,u
COC(=O)CSc1cc(C(C)(C)C)c(O)c(C(C)(C)C)c1,-71%,x,x,x,x,x
O=C(CN1CCN(C(=O)c2nn(Cc3ccccc3)c(=O)c3ccccc23)CC1)N1CCOCC1,-1%,x,x,x,x,x
O=S(=O)(c1ccccc1)c1nc(-c2ccc(F)cc2)oc1N1CCCCCC1,-27%,x,15µM*,x,x,18µM*
OCCCn1c(CCNc2nc(-c3ccc(F)cc3)cs2)nc2cc(C(F)(F)F)ccc21,-5%,-69*,u,-15%,-10%,u
O=C(NCCCNC(=O)C1CCCC1)C1CCCC1,-7%,x,x,x,x,x
Fc1ccccc1CNc1ncnc2sccc12,12%,-8,8.2µM*,-4%,u,4.1µM*
CCc1ccc(-c2cc(C)no2)cc1S(=O)(=O)NCCCN1CCN(c2ccccc2)CC1,0%,-19,u,18µM*,u,u

# High-throughput results: PubChem, National Center for Advancing Translational Sciences (NCATS)
